The values below come from PubChem BioAssay (EPA / NIEHS).

In general, AC50 refers to the concentration giving half of the maximal activity seen.

The nature of assay [1]: ATG_PBREM_CIS: Attagene CIS-FACTORIAL HepG2 Assay for human Phenobarbital-responsive Enhancer Module (PBREM) (AID 2282955). The note with it: HepG2 PBREM cis-reporter, Attagene multiplexed transcription; actives raise or lower the signal. The essentials: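 Cells were transfected with cis-element reporter units and treated for 24 h, after which RNA was extracted and reporter transcripts measured by RT-PCR and capillary electrophoresis.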

The target in assay [2] is Paired box protein Pax-6 (Homo sapiens) (UniProt P26367). Description: ATG_Pax6_CIS: Attagene CIS-FACTORIAL HepG2 Assay for human Paired Box 6 (PAX6) (AID 2282956). As to conditions: HepG2 CIS-FACTORIAL PAX6 reporter transcription, RNA readout; actives raise or lower the signal. The essentials: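 After twenty-four hours of chemical exposure, transfected HepG2 cells are harvested for RNA. Cis-promoter reporter transcripts are amplified, fluorescently labelled and sized by capillary electrophoresis, with gain and loss of signal scored against DMSO.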

The nature of assay [3]: ATG_PXRE_CIS: Attagene CIS-FACTORIAL HepG2 Assay for human Pregnane X Receptor Element (PXRE) (AID 2282957). As to conditions: HepG2 Attagene CIS-FACTORIAL PXRE reporter, mRNA; actives raise or lower the signal. The method, boiled down: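 HepG2 cells transiently transfected with cis-element-driven multiplexed reporter units; after 24 h chemical exposure, reporter mRNA measured by RT-PCR, 6-FAM labelling, HpaI digestion and capillary electrophoresis. Bidirectional fitting relative to DMSO.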

Assay [4] in a line: ATG_PPRE_CIS: Attagene CIS-FACTORIAL HepG2 Assay for human Peroxisome Proliferator-activated Response Element (PPRE) (AID 2282958). As to conditions: HepG2 PPRE cis-element reporter, Attagene transcription factor profiling; actives raise or lower the signal. The essentials:
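In this cell-based multiplex, a PPRE cis element drives a reporter sequence in transiently transfected HepG2 cells. Following 24 h treatment, labeled cDNA amplicons are sized and quantified by capillary electrophoresis, with DMSO defining baseline.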

A short description of assay [5]: ATG_RORE_CIS: Attagene CIS-FACTORIAL HepG2 Assay for human RAR-related Orphan Receptor Element (RORE) (AID 2282959). The note with it: HepG2 Attagene cis-factorial RORE reporter, mRNA; actives raise or lower the signal. The method, boiled down:
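Endogenous factor activity at a cis response element is read as reporter transcript levels in HepG2 cells, 24 h post-dose. Transcripts are quantified by RT-PCR with capillary electrophoresis, and data fitted in both directions against DMSO.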

Assay [6] can be described thus: ATG_Sox_CIS: Attagene CIS-FACTORIAL HepG2 Assay for human SRY-box transcription factor (SOX) (AID 2282960). The note with it: HepG2 Attagene cis-factorial SOX reporter, mRNA; actives raise or lower the signal. The method, boiled down: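 Measures mRNA induction of a SOX1-associated reporter in HepG2 after 24 h dosing. Fluorescently labelled RT-PCR fragments are separated by capillary electrophoresis, and gain or loss relative to DMSO control is fitted.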

Assay [7] addresses Transcription factor Sp1 (Homo sapiens) (UniProt P08047). Description: ATG_Sp1_CIS: Attagene CIS-FACTORIAL HepG2 Assay for human Specificity Protein 1 (Sp1) (AID 2282961). The note with it: HepG2 Sp1 cis-reporter transcription, actives raise or lower the signal. The essentials: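 Cells: HepG2, transiently transfected with cis-regulated multiplexed reporters. Exposure: 24 h. Detection: reporter transcripts amplified, fluorescently labeled, restriction-digested and sized by capillary electrophoresis. Analysis: bidirectional fit relative to DMSO.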

Assay [8] is described as follows: ATG_SREBP_CIS: Attagene CIS-FACTORIAL HepG2 Assay for human Sterol Regulatory Element Binding (SREBP) (AID 2282962). The note with it: HepG2 Attagene cis-factorial SREBP reporter, mRNA; actives raise or lower the signal. The essentials:
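Twenty-four hours after chemical dosing of transfected HepG2 cultures, reporter RNA was converted to cDNA, amplified, end-labelled with 6-FAM and resolved by capillary electrophoresis. Responses were fitted relative to DMSO.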

Assay [9] can be described thus: ATG_TA_CIS: Attagene CIS-FACTORIAL HepG2 Assay for human TA Basal Promoter (AID 2282964). The note with it: HepG2 Attagene CIS-factorial TA basal promoter reporter; actives raise or lower the signal. The essentials:
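Read-out: fluorescent reporter-transcript fragments resolved by capillary electrophoresis after RT-PCR and HpaI digestion. Source: HepG2 cells carrying transiently transfected multi-reporter cis constructs, treated 24 h. Endpoint fitted bidirectionally relative to DMSO.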

A short description of assay [10]: ATG_TCF_b_cat_CIS: Attagene CIS-FACTORIAL HepG2 Assay for human T-Cell-Factor with beta-catenin (TCF/b-cat) (AID 2282965). The note with it: HepG2 TCF/beta-catenin cis-reporter transcription, actives raise or lower the signal. The method, boiled down:
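Endogenous transcription factor activity is captured through cis-promoter reporter constructs transiently introduced into human HepG2 liver cells. Induced reporter mRNA is measured after 24 h and fitted bidirectionally relative to DMSO.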

The nature of assay [11]: ATG_TAL_CIS: Attagene CIS-FACTORIAL HepG2 Assay for human TAL Basal Promoter (AID 2282966).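 Further: background control endpoint measuring basal TAL promoter reporter mRNA not a specific factor.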 As to conditions: HepG2 Attagene cis-factorial TAL promoter reporter; actives raise or lower the signal. The essentials:
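HepG2 cells transiently transfected with multiplexed cis-promoter reporter units, dosed 24 h. Reporter mRNA quantified by RT-PCR, 6-FAM labelling, HpaI digestion and capillary electrophoresis; TAL basal promoter serves as background control, fitted bidirectionally versus DMSO.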

Assay [12] in a line: ATG_TGFb_CIS: Attagene CIS-FACTORIAL HepG2 Assay for human Transforming Growth Factor (TGF) (AID 2282967). As to conditions: HepG2 Attagene CIS TGFb reporter, mRNA transcription; actives raise or lower the signal. The essentials:
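Transient MRTU transfection of HepG2 (FuGene 6). Dose 24 h. TriZol RNA, oligo(dT) RT, PCR, 6-FAM primer extension, HpaI cut, CE. Bidirectional fit, DMSO = baseline.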

Assay [13] addresses X-box-binding protein 1 (Homo sapiens) (UniProt P17861). Put plainly: ATG_Xbp1_CIS: Attagene CIS-FACTORIAL HepG2 Assay for human X-box Binding Protein 1 (XBP1) (AID 2282972). As to conditions: HepG2 XBP1 cis-element reporter, Attagene multiplex; actives raise or lower the signal. The essentials:
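After a 24-hour chemical exposure of HepG2 cells carrying cis-regulated reporters, reporter mRNA levels are assessed. Quantification uses RT-PCR, 6-FAM labelling and capillary electrophoresis. Gain- or loss-of-signal is fitted against DMSO.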

A short description of assay [14]: ATG_M_19_TRANS: Attagene TRANS-FACTORIAL HepG2 Assay for M19 Transcription Factor (Internal Marker) (AID 2282974; active means hit-call score of the fitted dose curve at least 0.9, where 1 is the maximum). The note with it: HepG2 Attagene TRANS-FACTORIAL M19 internal marker reporter. The essentials:
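Reporter mRNA induction was measured in transfected HepG2 cells 24 h after dosing. Endpoint fitted upward relative to DMSO and serves as a background control within the multiplexed TRANS panel.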

The nature of assay [15]: ATG_GAL4_TRANS: Attagene TRANS-FACTORIAL HepG2 Assay for GAL4 (Internal Marker) (AID 2282976; active means hit-call score of the fitted dose curve at least 0.9, where 1 is the maximum). The note with it: HepG2 Attagene TRANS GAL4 internal marker reporter. The method, boiled down: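 Background-control readout: GAL4-UAS reporter transcript in transiently transfected HepG2 cells after 24 h compound exposure. Measured by RT-PCR, 6-FAM primer extension, HpaI digest and capillary electrophoresis; gain-of-signal fit versus DMSO.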

Assay [16] has as its target Signal transducer and activator of transcription 3 (Homo sapiens) (UniProt P40763). Put plainly: ATG_STAT3_CIS: Attagene CIS-FACTORIAL HepG2 Assay for human Signal Transducer and Activator of Transcription 3 (STAT3) (AID 2282963). The note with it: HepG2, Attagene cis-factorial STAT3 reporter transcription; actives raise or lower the signal. The method, boiled down:
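Endogenous STAT3-responsive cis-element activity was read in transiently transfected HepG2 cells after 24 h treatment. Reporter transcripts were quantified via RT-PCR and capillary electrophoresis, with DMSO as negative control and bidirectional curve fitting.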

Assay [17] is described as follows: ATG_VDRE_CIS: Attagene CIS-FACTORIAL HepG2 Assay for human Vitamin D Receptor Element (VDRE) (AID 2282968). As to conditions: HepG2 VDRE cis-reporter transcription, actives raise or lower the signal. The essentials: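 Reporter mRNA induction, quantified by capillary electrophoresis of fluorescently labelled RT-PCR products, was read 24 h after dosing HepG2 cells carrying transiently transfected cis-regulated reporter units; gain or loss relative to DMSO.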

Assay [18] deals with Estrogen receptor (Homo sapiens) (UniProt P03372). Description: ATG_ERa_TRANS: Attagene TRANS-FACTORIAL HepG2 Assay for human Estrogen Receptor alpha (ERa) (AID 2282970; active means hit-call score of the fitted dose curve at least 0.9, where 1 is the maximum). As to conditions: HepG2 Attagene TRANS ERa GAL4 reporter, mRNA. The essentials:
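HepG2 cells transiently transfected with multiplexed GAL4-UAS reporter units read out chimeric NR-Gal4 activity. After 24 h compound exposure, reporter mRNA was quantified by RT-PCR, 6-FAM labeling, HpaI digestion and capillary electrophoresis, relative to DMSO.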

The target in assay [19] is Nuclear receptor subfamily 1 group I member 3 (Homo sapiens) (UniProt Q14994). Put plainly: ATG_CAR_TRANS: Attagene TRANS-FACTORIAL HepG2 Assay for human Constitutive Androstane Receptor (CAR) (AID 2282969; active means hit-call score of the fitted dose curve at least 0.9, where 1 is the maximum;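 further: activators raise reporter mRNA above DMSO so AC50 marks induction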). The note with it: HepG2 Attagene TRANS-FACTORIAL CAR reporter. The method, boiled down:
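Readout is reporter mRNA induction, quantified by fluorescent primer extension and capillary electrophoresis after RT-PCR. Cells were HepG2 transiently carrying chimeric NR-Gal4 constructs with GAL4-UAS reporters, treated for 24 h; activity scored upward from DMSO.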

In assay [20] the target is Steroid hormone receptor ERR1 (Homo sapiens) (UniProt P11474). Description: ATG_ERRa_TRANS: Attagene TRANS-FACTORIAL HepG2 Assay for human Estrogen-Related Receptor alpha (ERRa) (AID 2282971; active means hit-call score of the fitted dose curve at least 0.9, where 1 is the maximum). As to conditions: HepG2 Attagene TRANS reporter, ERRa transactivation. The method, boiled down: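 HepG2 cells transiently transfected with GAL4-UAS reporter units and chimeric NR-Gal4 constructs; after 24 hour compound incubation, reporter mRNA quantified by RT-PCR, fluorescent labelling and capillary electrophoresis, gain of signal versus DMSO.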

Results filed as inconclusive are left out. The source made the active and inactive calls. How the source made its calls, unless noted: active means hit-call score of the fitted dose curve at least 0.9, where 1 is the maximum; inactive means score below 0.9.

Signal transducer and activator of transcription 3 (Homo sapiens), sequence (P40763 whole entry, looked up): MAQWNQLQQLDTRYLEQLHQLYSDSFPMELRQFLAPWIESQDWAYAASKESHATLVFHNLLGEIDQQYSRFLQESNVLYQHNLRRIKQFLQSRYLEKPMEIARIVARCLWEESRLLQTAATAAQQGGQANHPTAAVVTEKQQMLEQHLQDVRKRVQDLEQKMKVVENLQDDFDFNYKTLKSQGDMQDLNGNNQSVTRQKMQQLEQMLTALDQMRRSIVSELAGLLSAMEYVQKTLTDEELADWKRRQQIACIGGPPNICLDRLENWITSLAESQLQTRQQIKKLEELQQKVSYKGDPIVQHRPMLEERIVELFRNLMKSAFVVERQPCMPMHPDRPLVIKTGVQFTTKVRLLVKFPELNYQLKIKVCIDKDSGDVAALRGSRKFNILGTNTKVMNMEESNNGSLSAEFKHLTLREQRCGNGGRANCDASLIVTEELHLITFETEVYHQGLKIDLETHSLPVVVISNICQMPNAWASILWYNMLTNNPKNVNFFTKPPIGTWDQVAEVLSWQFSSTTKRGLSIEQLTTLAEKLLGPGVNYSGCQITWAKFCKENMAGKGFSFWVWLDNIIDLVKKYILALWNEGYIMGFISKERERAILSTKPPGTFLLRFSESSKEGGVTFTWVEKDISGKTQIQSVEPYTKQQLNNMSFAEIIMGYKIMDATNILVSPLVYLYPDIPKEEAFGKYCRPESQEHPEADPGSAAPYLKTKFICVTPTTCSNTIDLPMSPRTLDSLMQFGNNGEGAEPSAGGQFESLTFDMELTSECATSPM
X-box-binding protein 1 (Homo sapiens), sequence (P17861 whole entry, looked up): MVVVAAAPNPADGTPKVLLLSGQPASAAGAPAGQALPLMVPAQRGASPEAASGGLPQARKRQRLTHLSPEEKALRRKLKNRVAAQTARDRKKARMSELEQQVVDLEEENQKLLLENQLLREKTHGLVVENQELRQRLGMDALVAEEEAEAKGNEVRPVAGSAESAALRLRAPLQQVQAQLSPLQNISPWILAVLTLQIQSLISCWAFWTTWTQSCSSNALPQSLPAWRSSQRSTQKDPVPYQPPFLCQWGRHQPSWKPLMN
Estrogen receptor (Homo sapiens), sequence (P03372 whole entry, looked up, the tested form may be a part): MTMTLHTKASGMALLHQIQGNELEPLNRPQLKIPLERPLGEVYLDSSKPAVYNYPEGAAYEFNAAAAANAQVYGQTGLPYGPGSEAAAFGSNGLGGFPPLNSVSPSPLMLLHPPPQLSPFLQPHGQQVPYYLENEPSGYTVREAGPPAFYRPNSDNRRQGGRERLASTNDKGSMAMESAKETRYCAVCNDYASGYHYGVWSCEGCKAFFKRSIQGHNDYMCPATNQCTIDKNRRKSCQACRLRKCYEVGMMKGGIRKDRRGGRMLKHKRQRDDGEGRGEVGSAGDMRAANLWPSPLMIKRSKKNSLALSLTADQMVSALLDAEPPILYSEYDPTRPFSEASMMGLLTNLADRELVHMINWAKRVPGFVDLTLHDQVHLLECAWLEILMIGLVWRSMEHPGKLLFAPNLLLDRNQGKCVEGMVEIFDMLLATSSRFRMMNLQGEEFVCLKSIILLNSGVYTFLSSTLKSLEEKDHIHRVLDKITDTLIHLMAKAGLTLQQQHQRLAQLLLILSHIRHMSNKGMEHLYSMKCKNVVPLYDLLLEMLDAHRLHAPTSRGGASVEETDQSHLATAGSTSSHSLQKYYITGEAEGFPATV
Paired box protein Pax-6 (Homo sapiens), sequence (P26367 whole entry, looked up): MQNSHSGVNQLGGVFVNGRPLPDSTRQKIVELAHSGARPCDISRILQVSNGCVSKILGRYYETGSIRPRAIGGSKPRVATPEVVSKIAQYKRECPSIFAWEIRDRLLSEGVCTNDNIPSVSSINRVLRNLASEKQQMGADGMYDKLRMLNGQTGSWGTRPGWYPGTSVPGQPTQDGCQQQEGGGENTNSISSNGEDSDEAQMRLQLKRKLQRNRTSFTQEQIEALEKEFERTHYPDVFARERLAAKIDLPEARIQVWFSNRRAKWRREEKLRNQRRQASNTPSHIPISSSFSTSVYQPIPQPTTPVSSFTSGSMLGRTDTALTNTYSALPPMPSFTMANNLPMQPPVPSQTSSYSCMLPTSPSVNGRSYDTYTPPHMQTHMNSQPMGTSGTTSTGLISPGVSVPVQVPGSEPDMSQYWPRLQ
Transcription factor Sp1 (Homo sapiens), sequence (P08047 whole entry, looked up): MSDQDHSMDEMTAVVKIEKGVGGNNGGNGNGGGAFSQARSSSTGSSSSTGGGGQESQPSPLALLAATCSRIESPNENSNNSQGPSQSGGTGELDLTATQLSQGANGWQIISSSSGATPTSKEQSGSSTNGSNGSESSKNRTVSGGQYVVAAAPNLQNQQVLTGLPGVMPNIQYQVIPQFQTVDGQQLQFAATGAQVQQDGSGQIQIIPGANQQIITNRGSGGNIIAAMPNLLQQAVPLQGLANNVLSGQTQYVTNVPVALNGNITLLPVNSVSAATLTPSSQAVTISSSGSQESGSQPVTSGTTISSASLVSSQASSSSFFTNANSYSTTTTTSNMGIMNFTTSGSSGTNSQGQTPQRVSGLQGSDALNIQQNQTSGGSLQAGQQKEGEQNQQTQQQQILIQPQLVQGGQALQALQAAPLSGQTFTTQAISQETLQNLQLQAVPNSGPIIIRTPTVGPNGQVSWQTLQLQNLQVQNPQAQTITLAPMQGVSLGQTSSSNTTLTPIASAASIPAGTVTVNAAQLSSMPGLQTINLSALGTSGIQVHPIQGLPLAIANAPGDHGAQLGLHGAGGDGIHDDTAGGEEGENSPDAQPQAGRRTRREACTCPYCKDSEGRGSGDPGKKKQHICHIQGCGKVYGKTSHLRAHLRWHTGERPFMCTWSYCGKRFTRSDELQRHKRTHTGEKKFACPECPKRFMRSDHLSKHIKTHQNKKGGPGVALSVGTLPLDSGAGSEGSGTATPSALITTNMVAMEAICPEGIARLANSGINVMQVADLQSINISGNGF
Nuclear receptor subfamily 1 group I member 3 (Homo sapiens), sequence (Q14994 whole entry, looked up, the tested form may be a part): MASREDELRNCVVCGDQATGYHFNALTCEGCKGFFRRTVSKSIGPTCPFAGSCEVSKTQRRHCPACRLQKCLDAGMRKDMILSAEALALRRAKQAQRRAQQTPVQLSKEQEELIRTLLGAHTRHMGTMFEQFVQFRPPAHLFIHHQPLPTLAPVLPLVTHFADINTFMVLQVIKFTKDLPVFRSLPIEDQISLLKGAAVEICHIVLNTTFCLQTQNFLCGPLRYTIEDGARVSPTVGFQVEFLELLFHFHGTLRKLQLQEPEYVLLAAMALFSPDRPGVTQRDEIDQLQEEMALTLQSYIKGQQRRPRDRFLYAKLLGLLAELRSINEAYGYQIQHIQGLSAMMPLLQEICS
Steroid hormone receptor ERR1 (Homo sapiens), sequence (P11474 whole entry, looked up, the tested form may be a part): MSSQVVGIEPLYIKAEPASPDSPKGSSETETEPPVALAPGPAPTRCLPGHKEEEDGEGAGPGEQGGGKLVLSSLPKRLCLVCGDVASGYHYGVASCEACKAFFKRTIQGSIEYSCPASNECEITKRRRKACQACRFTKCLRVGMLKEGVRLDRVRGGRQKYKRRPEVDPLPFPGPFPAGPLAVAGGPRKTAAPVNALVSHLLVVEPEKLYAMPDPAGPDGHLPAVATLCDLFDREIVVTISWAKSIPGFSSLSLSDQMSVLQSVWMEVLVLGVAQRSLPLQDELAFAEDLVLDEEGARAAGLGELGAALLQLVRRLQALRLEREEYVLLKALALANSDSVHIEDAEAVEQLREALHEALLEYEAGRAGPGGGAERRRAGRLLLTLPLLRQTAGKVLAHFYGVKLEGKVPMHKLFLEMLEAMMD

Turning to `C1CCCNCC1`, the result in assay [1], in assay [2], in assay [4], in [5], in assay [6] and in [7] was inactive. For the same compound, the outcome in assay [8], in assay [9], in [10], in [11], in assay [12] and in [13] was inactive. Also, the compound was called inactive in assay [14] and in assay [15]. Also, the AC50 in assay [3] is 27.3 µM (active).

For the compound `CCCCCCCCCCO[C@@H]1O[C@H](CO)[C@@H](O)[C@H](O)[C@H]1O`, the result in assay [1], in assay [2], in assay [3], in assay [4], in [5] and in assay [6] was inactive. In addition, the compound was called inactive in [7], in assay [16], in assay [9], in assay [10], in [11] and in assay [17]. Also, the call in [13], in assay [14] and in assay [15] was inactive.

As to `CC(C)(C)C1CCC(O)CC1` (centres undefined), the result in assay [1], in assay [2], in assay [3], in assay [4], in assay [5] and in assay [6] was inactive. For the same compound, the outcome in assay [7], in [8], in assay [16], in assay [9], in assay [11] and in assay [12] was inactive. The call in assay [17], in assay [13] and in assay [14] was inactive. Further, the AC50 in [18] was 29.2 µM (active).

`C=C/C(C)=C/C/C=C(\C)CCC=C(C)C`: the result in assay [1], in assay [2], in assay [4], in assay [5], in assay [6] and in assay [8] was inactive. For the same compound, the outcome in assay [16], in assay [9], in assay [10], in [11], in assay [12] and in assay [17] was inactive. Besides, the compound was classed as inactive in assay [18] and in [13]. In assay [3], the AC50 is 3.8 µM (active).

With `CCC(C)COC(=O)CC(C)C` (centres undefined), the outcome in [1], in assay [2], in [3], in [4], in [5] and in [6] was inactive. Besides, the compound was called inactive in assay [7], in [16], in assay [9], in assay [10], in [11] and in assay [12]. In addition, the compound was called inactive in assay [17], in [19], in assay [18], in assay [13], in [14] and in [15].

For the compound `CC(C)Cc1ccc(C(C)C(=O)O)cc1` (centres undefined), the result in assay [1], in assay [2], in assay [3], in [5], in assay [6] and in assay [7] was inactive. The call in assay [8], in assay [16], in assay [9], in [10], in assay [20] and in [13] was inactive. In addition, the outcome in assay [14] and in [15] was inactive. The results for the AC50 in [4] and in assay [18] were 34.4 µM (active) and 36.4 µM (active), respectively.

For the compound `CC/C=C\C#N`, the outcome in assay [1], in assay [2], in [3], in assay [4], in [5] and in [6] was inactive. Besides, the compound was called inactive in assay [8], in [16], in assay [9], in [10], in [11] and in assay [12]. Besides, the compound was classed as inactive in assay [17], in assay [18], in assay [13] and in [14].

Take `CCCCCCCCCCCCS`: the result in [1], in assay [2], in assay [4], in assay [5], in assay [6] and in assay [16] was inactive. Besides, the outcome in assay [9], in assay [10], in assay [11], in assay [12], in [19] and in [18] was inactive. Besides, the compound was classed as inactive in [13] and in assay [15]. Moreover, the AC50 is 33.4 µM (active) in assay [3], 33.4 µM (active) in assay [8], 42.5 µM (active) in assay [17] and 5.01 µM (active) in assay [14].
